ADAM17 inh = ADAM17 inhibition, QFRET primary screen; recombinant ADAM17, EDANS/DABCYL FRET peptide cleavage; AID 720648; inhibition, % at 6.95 µM; P78536; hit rate 0.83% among 370,000;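 active = inhibition above the mean of compounds lying between control limits plus 3 SD, set per campaign, cut at about 8.5% in these data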
HGIII-sPLA2 inh = Inhibits HGIII-sPLA2 liposome hydrolysis, primary screen; Q9NZ20; AID 743126; inhibition, % at 12.2 µM; hit rate 0.56% among 370,000; QFRET BODIPY PC-A2 liposome hydrolysis, fluorescence;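 active = inhibition above mean plus 3 SD of compounds lying within the high and low control bounds, cut at about 19% in these data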
PLC-beta3 inh = inhibitors of human phospholipase C beta3; Purified PLC-beta3, fluorogenic substrate, fluorescence; inhibition, % at 12.2 µM; hit rate 0.18% among 370,000; in the data active = inhibition above about 11%
proKLK7 act = activators of human kallikrein-7 zymogen. P49862. purified proKLK7, EDANS-DABCYL substrate fluorescence; 100% is mature enzyme control, 0% vehicle. activation, % at 7 µM. hit rate 0.9% among 370,000. AID 652039;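 active = activation above the mean of all tested compounds plus 3 SD, computed per campaign excluding outliers beyond control limits, cut at about 13% in these data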
PLC-gamma1 inh = PLC-gamma1 (human) inhibition, primary screen; P19174; inhibition, % at 12.2 µM; purified PLC-gamma1, fluorogenic substrate, fluorescence; hit rate 0.84% among 370,000; in the data active = inhibition above about 9.5%
ADAM10 inh = ADAM10 inhibition, QFRET primary screen | inhibition, % at 7 µM | recombinant ADAM10, EDANS/DABCYL FRET peptide cleavage, 3 h | hit rate 0.62% among 370,000;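 active = inhibition above a per-campaign cutoff equal to the mean of compounds falling between control-based bounds plus 3 SD, cut at about 20% in these data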
Target sequence (O14672 214-748 limits assumed): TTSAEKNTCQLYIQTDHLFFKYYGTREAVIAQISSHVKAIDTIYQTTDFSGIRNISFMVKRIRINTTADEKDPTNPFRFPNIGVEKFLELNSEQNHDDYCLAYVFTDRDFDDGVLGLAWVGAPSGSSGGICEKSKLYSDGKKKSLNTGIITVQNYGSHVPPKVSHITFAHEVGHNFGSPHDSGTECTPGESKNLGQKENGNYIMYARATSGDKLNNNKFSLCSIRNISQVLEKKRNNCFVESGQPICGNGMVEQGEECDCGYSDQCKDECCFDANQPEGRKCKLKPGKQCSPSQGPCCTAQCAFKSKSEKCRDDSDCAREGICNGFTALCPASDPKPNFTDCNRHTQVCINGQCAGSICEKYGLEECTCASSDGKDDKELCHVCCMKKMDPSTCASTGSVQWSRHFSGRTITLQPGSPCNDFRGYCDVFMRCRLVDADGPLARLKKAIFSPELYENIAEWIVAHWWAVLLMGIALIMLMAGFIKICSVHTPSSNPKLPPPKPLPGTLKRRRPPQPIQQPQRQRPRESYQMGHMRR
ADAM10 confirm = confirmation of inhibitors of human ADAM10; AID 743208; ADAM10 QFRET peptide cleavage, EDANS fluorescence; inhibition, % at 6.95 µM; hit rate 1% among 2,100; shares compounds with ADAM10 inh;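 active = inhibition above about 20% chosen separately for each screening run, limit read from the data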
ADAM17 ctr = counter-screen for ADAM10 exosite inhibitors: inhibitors of human ADAM17; hit rate 0.5% among 2,100; AID 743214; inhibition, % at 6.95 µM; shares compounds with ADAM10 inh; ADAM17 QFRET peptide cleavage, EDANS fluorescence;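 active = mean triplicate inhibition above the solvent-only control wells' mean plus 3 SD, cut at about 12% in these data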
ADAM10 ctr = counter-screen for ADAM17 exosite inhibitors: inhibitors of human ADAM10; shares compounds with ADAM17 inh; recombinant ADAM10, EDANS/DABCYL FRET peptide cleavage, 3 h; inhibition, % at 6.95 µM; hit rate 47% among 2,900; AID 743256;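 active = mean inhibition over the triplicate runs exceeds the activity threshold set in the earlier primary screen, cut at about 20% in these data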
ADAM17 confirm = confirmation of inhibitors of human ADAM17; hit rate 65% among 2,900; inhibition, % at 6.95 µM; AID 743257; recombinant ADAM17, EDANS/DABCYL QFRET peptide cleavage; shares compounds with ADAM17 inh;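 active = mean inhibition across replicates above the hit cutoff set in the primary screen, cut at about 8.5% in these data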
Each line names hits and unclear results; the compound was inactive in the other large screens (follow-up assays come after a bar, where shown). Only some compounds are listed: those with a hit (about 3.4% of all), similar ones and a draw of the others.

Cc1cc2[nH]c(=O)c(=O)[nH]c2cc1S(=O)(=O)NCC(C)c1ccccc1 (stereo unspecified)	none
N#Cc1cc2ccccc2nc1SCC(=O)Nc1ccc(S(=O)(=O)N2CCCC2)cc1	ADAM17 inh 12, ADAM10 inh 29 | ADAM10 confirm inactive | ADAM17 ctr inactive | ADAM10 ctr inactive | ADAM17 confirm inactive
Cc1cc(O)c(-c2n[nH]c3c2C(c2cccc(O)c2)N(Cc2cccnc2)C3=O)cc1Cl (stereo unspecified)	ADAM17 inh 9.6, ADAM10 inh 21.5 | ADAM10 confirm inactive | ADAM17 ctr inactive | ADAM10 ctr inactive | ADAM17 confirm inactive
COCOCCn1cc(CN2CCS(=O)(=O)N(Cc3ccc(-c4ccc(Cl)c(Cl)c4)cc3)C(C(C)C)C2=O)nn1 (stereo unspecified)	ADAM17 inh 9.1, ADAM10 inh 26.6 | ADAM10 confirm inactive | ADAM17 ctr inactive | ADAM10 ctr 28.2 | ADAM17 confirm 19.8
CCN(c1ccccc1)S(=O)(=O)c1cc(C(=O)Nc2ccccc2Cl)ccc1F	none
O=C(NCCc1ccccc1Cl)[C@@H]1CCCN1C(=O)[C@@H](NS(=O)(=O)c1ccc(F)cc1F)C1CCCCC1	none
Cc1cc(OCC(=O)N2CCC(C(=O)O)CC2)c2c(C)cc(=O)oc2c1	none
O=C(CSc1nn(-c2ccccc2)c(=S)s1)Nn1cnnc1	none
CC(=O)N[C@@H](C)C(=O)OC(C)C(=O)Nc1cccc([N+](=O)[O-])c1 (stereo partly specified)	none
CCOc1ccc(CCNC(=O)Cc2ccccc2)cc1OCC	none (no result: proKLK7 act)
C=CCOC(=O)C(CO)NC(=O)CCCC(=O)O (stereo unspecified)	none
CC1=C(C(=O)Nc2ccc([N+](=O)[O-])cc2)C(c2cccc(C(F)(F)F)c2)NC(=S)N1c1ccccc1 (stereo unspecified)	ADAM17 inh 17.7, ADAM10 inh 34.5 | ADAM10 confirm inactive | ADAM17 ctr inactive | ADAM10 ctr 59.2 | ADAM17 confirm 31.7
CS(=O)(=O)c1ccc(Cl)c(NC(=O)COc2ccc3c(c2)CCC3)c1	none
Cc1ccc(NS(=O)(=O)c2ccc(N3CCN(c4ccc(O)cc4)CC3)c([N+](=O)[O-])c2)c(C)c1	ADAM17 inh 10.2, ADAM10 inh 20.2 | ADAM10 confirm inactive | ADAM17 ctr inactive | ADAM10 ctr 32.5 | ADAM17 confirm 18.8
COc1ccc(OC(F)(F)F)cc1CC1(C)C(=O)Nc2ccc(S(=O)(=O)NC3CCCCC3)cc21 (stereo unspecified)	ADAM17 inh 10, ADAM10 inh 23 | ADAM10 confirm inactive | ADAM17 ctr inactive | ADAM10 ctr 40 | ADAM17 confirm 18
CNC[C@H]1Oc2c(NS(=O)(=O)c3cccs3)cccc2C(=O)N([C@H](C)CO)C[C@@H]1C	none
C/C(CC(=O)Nc1ccc(Cl)c(Cl)c1)=N\NC(=O)Cc1ccccc1	none
Cc1cc(C)c(CN2CCN(C(=O)Cn3cnc4c(NCc5ccccc5)ncnc43)CC2)c(C)c1	ADAM17 inh 16, ADAM10 inh 28 | ADAM10 confirm inactive | ADAM17 ctr inactive | ADAM10 ctr 29 | ADAM17 confirm 14
CC(C)C[C@@]12C(=O)N(c3cccc(Br)c3)C(=O)N1[C@H](c1ccc(F)cc1)[C@@H]1C(=O)N(C3CCCCC3)C(=O)[C@@H]12	none
COc1ccc2cc(OCC(=O)NNC(=O)Nc3ccc(C(C)=O)cc3)ccc2c1	none
CN(CC(=O)Nc1cccc(F)c1)C(=O)c1cccc(S(=O)(=O)N2CCN(c3ccc(F)cc3)CC2)c1	ADAM17 inh 15, ADAM10 inh 20 | ADAM10 confirm inactive | ADAM17 ctr inactive | ADAM10 ctr 23 | ADAM17 confirm 10
c1ccc(CN2CCC(Nc3nc(-c4ccccc4)nc4ccccc34)CC2)cc1	ADAM17 inh 8.9, ADAM10 inh 20.9 | ADAM10 confirm inactive | ADAM17 ctr inactive | ADAM10 ctr 21.8 | ADAM17 confirm 14.8
CN(c1ccc(OCC(=O)OCC(=O)Nc2ccc(Br)cc2)cc1)S(=O)(=O)c1cccs1	ADAM17 inh 12.1, ADAM10 inh 20.1 | ADAM10 confirm inactive | ADAM17 ctr inactive | ADAM10 ctr 30.7 | ADAM17 confirm 16.1
Cc1cc(NC(=O)C2CC(=O)N(c3ccc(F)cc3)C2)no1 (stereo unspecified)	none
CCOc1cc(C(=O)Nc2ccc(S(=O)(=O)Nc3nnc(CC)s3)cc2)cc(OCC)c1OCC	none
N#C[C@H](N)[C@H]1O[C@@H](n2ccc(=O)[nH]c2=O)[C@H](O)[C@@H]1O	none
O=C(c1ccc(F)cc1)c1cc2ccc(O)cc2oc1=O	none
CC(C)CC1C(=O)N(Cc2cn(CCC3OCCO3)nn2)CCS(=O)(=O)N1Cc1ccc(-c2ccccc2)cc1 (stereo unspecified)	none
COc1cc(/C=N/O)cc(Br)c1OCc1ccc(Cl)cc1	ADAM17 inh 8.9, ADAM10 inh 21.4 | ADAM10 confirm inactive | ADAM17 ctr inactive | ADAM10 ctr 21.0 | ADAM17 confirm 10.7
COc1ccc(OCc2nc(C#N)c(N3CCN(c4ccc(OC)cc4)CC3)o2)cc1	ADAM17 inh 16, ADAM10 inh 29 | ADAM10 confirm inactive | ADAM17 ctr inactive | ADAM10 ctr inactive | ADAM17 confirm inactive
COc1ccc2c(c1)c(CC(=O)Nc1ccc(C(C)=O)cc1)c(C)n2C(=O)c1ccc(Cl)cc1	ADAM17 inh 11.9, ADAM10 inh 23.7 | ADAM10 confirm inactive | ADAM17 ctr inactive | ADAM10 ctr 29.7 | ADAM17 confirm 17.6
Cc1ccccc1S(=O)(=O)N(C)C[C@H]1OCc2cnnn2CCCC(=O)N([C@H](C)CO)C[C@@H]1C	none
C/C(=N/Nc1ccc([N+](=O)[O-])cc1)c1ccc(C)cc1C	ADAM17 inh 9.6, ADAM10 inh 23.1 | ADAM10 confirm inactive | ADAM17 ctr inactive | ADAM10 ctr inactive | ADAM17 confirm 14.9
CCC(C)[C@H]1CNCCN1CCC12CC3CC(CC(C3)C1)C2 (stereo partly specified)	none
NC(=O)COC(=O)c1ccc(Cl)c(S(=O)(=O)N(Cc2ccccc2)c2ccc(Cl)cc2)c1	ADAM17 inh 10.3, ADAM10 inh 25.9 | ADAM10 confirm inactive | ADAM17 ctr inactive | ADAM10 ctr 24.3 | ADAM17 confirm 13.6
N#Cc1ccc(C(=O)N2CCC3CC2c2cc(-c4ccc(F)cc4)ccc23)cc1 (stereo unspecified)	none

Screens (PubChem BioAssay)
